High-throughput results: PubChem, National Center for Advancing Translational Sciences (NCATS)
In the library only some 19% were active in any assay of this set; here they are far more common.
KB-3-1 tox: qHTS assay for MDR1-selective chemotherapeutics: Primary screen using the parental adenocarcinoma cell KB-3-1. Potency, µM (titrated, usually from 46.1 µM), most hits filed as cytotoxic. 400,000 compounds, 1.4% hits. AID 1347075, 2019. KB-3-1 viability, CellTiter-Glo ATP luminescence, 72 h; also: nearly all actives have a fitted effect of over 60% in size
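KB-3-1 parental drug-naive adenocarcinoma cells in DMEM/10% FBS, incubated 72 h at 37 C with pin-transferred compounds across a concentration series. Viability by CellTiter-Glo luminescence; concentration-response curves fitted after normalization.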
HT1080 IDH1KD tx: qHTS for induction of synthetic lethality in tumor cells producing 2HG: qHTS for the HT-1080-IDH1KD cell line. 360,000 compounds, 2% hits. Potency, µM (series often up to 46.1 µM), for the others: at the highest dose activity, negative = toxicity, actives largely listed as cytotoxic. HT-1080 IDH1 knockdown viability, ATP luminescence, 48 h;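 also: 0% = DMSO wells and -100% = cell-free medium wells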
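Knockdown cells (IDH1KD HT-1080) received compounds 2 h after plating at 750 cells/well and were kept 48 h at 37 °C in 5% FBS RPMI. A CellTiter-Glo luminescence read gave % activity for curve fitting.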
HT1080-NT tox: qHTS for induction of synthetic lethality in tumor cells producing 2HG: qHTS for the HT-1080-NT fibrosarcoma cell line. HT-1080-NT fibrosarcoma viability, CellTiter-Glo ATP luminescence, 48 h. Potency, µM (highest dose often 46.1 µM), inactives show top-dose activity, negative = less viability, most hits filed as cytotoxic. 360,000 compounds, 1.6% hits;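 also: NT is the 2HG producing partner of a matched IDH1 knockdown line; 0% = DMSO-treated cells and -100% = media-only wells without cells; nearly all actives have a fitted effect of over 55% in size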
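Toxicity toward the 2HG-producing NT line was scored as %Activity, normalised to DMSO and no-cell wells, from CellTiter-Glo luminescence after 48 hours' treatment.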
TDP1 cell CPT: qHTS for Inhibitors of human tyrosyl-DNA phosphodiesterase 1 (TDP1): qHTS in cells in presence of CPT | chicken DT40 Tdp1-/-;hTDP1 cells + 20 nM CPT, ATP luminescence, 48 h | 420,000 compounds, 12% hits | Potency, µM (titrated, usually from 46.2 µM), without a hit: at the highest dose activity change, negative = growth inhibition, usual class: inhibitors; also: nearly all actives have a fitted effect of over 55% in size
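Chicken DT40 Tdp1-/- cells stably complemented with human TDP1 were seeded at 400 cells/well in medium containing 20 nM camptothecin, exposed to pin-transferred compounds, and grown at 37 °C for at least 48 hr. Viability was read as ATP luminescence.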
DT40 TDP1 no CPT: qHTS for Inhibitors of human tyrosyl-DNA phosphodiesterase 1 (TDP1): qHTS in cells in absence of CPT. AID 686978, 2013. 420,000 compounds, 15% hits. Potency, µM (titrated, usually from 46.2 µM), for inactives: at the top dose activity change, negative = growth inhibition, hits mostly inhibitors. DT40 Tdp1-/- hTDP1 cells, no CPT, ATP luminescence, 48 h; also: nearly all actives have a fitted effect of over 55% in size
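Seeded 400 DT40-hTDP1 cells/well (vehicle DMSO, no 20 nM CPT); pinned compounds; ≥48 hr at 37 °C; CellTiter-Glo luminescence as viability measure.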
KB-V1 cytotox: qHTS assay for MDR1-selective chemotherapeutics: Primary screen using the drug-selected MDR subline cells KB-V1; Potency, µM (top dose mostly 46.1 µM), most hits filed as cytotoxic; 400,000 compounds, 3.4% hits; KB-V1 MDR cells viability, CellTiter-Glo, 72 h; also: nearly all actives have a fitted effect of over 60% in size
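KB-V1 cells (P-gp-expressing MDR subline of KB-3-1) in phenol-red-free DMEM with 10% FBS were exposed to library compounds over a concentration series for 72 h at 37 degrees C. Viability read by CellTiter-Glo luminescence; concentration-effect curves fitted after normalization.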
Starred values were filed as active, the others as inactive; i = inactive; ? = inconclusive; nt = no result given; ! = a repeat was not active. Calls follow the shape of the dose curve; as a rule, active = well fitted curve in the direction sought with a large enough effect; inconclusive = small, poorly fitted or top-dose-only effect, or another doubt; inactive = no such curve, though single readings can be large; an effect the other way counts as inactive or inconclusive. Unless noted, % is scaled to controls: 0 for no effect and ±100 for the full control effect; potency is read from the fitted curve at half-maximal effect.

SMILES	KB-3-1 tox	HT1080 IDH1KD tx	HT1080-NT tox	TDP1 cell CPT	DT40 TDP1 no CPT	KB-V1 cytotox
O=c1c2ccccc2nc(-c2ccccc2Cl)n1O	i	13%	11%	12%	-10%	i
COC(=O)[C@]12CCCCC=C1N(CCC1=CCCCC1)C(=O)[C@H](CC(=O)N1CCCC1)C2	i	-6%	2%	?	16µM*	i
CCCCn1c(SCc2nc(N)nc(Nc3ccccc3C)n2)nc2ccccc2c1=O	?	-12%	-14%	?	18µM*	?
Cc1ccc(-n2c(=O)c3c(C)c(C)sc3n(CC(=O)c3ccc(Cl)cc3)c2=O)cc1C	i	nt	nt	-14%	-5%	i
Cn1c(=O)c2c(SCC(=O)NCc3ccco3)nc(CC(C)(C)C)nc2n(C)c1=O	?	-1%	-5%	?	18µM*	?
COc1ncc2nc(CCc3ccccc3)c(=O)n(Cc3ccc(F)cc3)c2n1	nt	nt	nt	?	23µM*	nt
CCc1ccc2[nH]c(=O)c(CN(Cc3ccco3)Cc3nnnn3Cc3ccco3)cc2c1	?	nt	nt	?	13µM*	i
CC(C)C[C@H](NC(=O)c1[nH]cnc1C(=O)N[C@@H](Cc1ccccc1)C(=O)OCc1ccccc1)C(=O)OC(C)(C)C	i	-21%	?	21µM*	21µM*	?
Cc1nc(NCc2cccnc2)c2c3c(sc2n1)CC(C)CC3 (stereo unspecified)	i	-2%	-3%	?	?	i
COc1ccc(C(O)Cn2ccsc2=NC(C)=O)cc1 (stereo unspecified)	?	12µM*	?	23µM*	?	?
CC[C@]1(C(=O)OC)[C@H]2C(=O)N(C)C(=O)[C@H]2[C@H]2CN(C)C(=NC)N21	i	-3%	-4%	-14%	-2%	i
COC(=O)[C@]12CCCCC=C1N(CCc1ccc(OC)c(OC)c1)C(=O)[C@H](CC(=O)NCCC(C)C)C2	i	-13%	-14%	?	?	?
CCN1CCc2nc3sc(C(=O)c4ccccc4)c(N)c3cc2C1	8.2µM*	nt	nt	2.6µM*	3.7µM*	?
Cc1c(=O)n(OCc2ccc(Cl)cc2)c2ccccc2[n+]1[O-]	i	0%	1%	-10%	6.5µM*	?
CCOc1cc(N2CCOCC2)c(OCC)cc1NC(=O)COC(=O)c1ccc(Cl)cc1N	i	0%	-4%	5.8µM*	?	i
O=C(NCc1ccccc1)Nc1nnc([C@@H]2C[C@H](O)[C@@H](CO)O2)s1	i	25%	?	-19%	-11%	i
O=C(c1ccc2c(c1)N(Cc1cccc(Cl)c1)C(=O)c1ccccc1S2(=O)=O)N1CCN(c2ccccn2)CC1	?	-16%	?	?	13µM*	?
CCCCCCCCOC(=O)c1c(CSC(=N)N)n(C)c2cc(Br)c(OC(C)=O)cc12	i	?	?	6.5µM*	7.3µM*	?
CC(NC(=O)Cc1cccs1)C(c1cccs1)N1CCN(c2ccccc2F)CC1 (stereo unspecified)	i	-3%	?	18µM*	?	i
CC(C)Oc1ccc(C(=O)Nc2cc(S(=O)(=O)N3CCOCC3)ccc2N2CCOCC2)cc1	?	?	-18%	?	21µM*	16µM*
CCc1ccc(CNC(=O)CCN2C(=O)COc3ccccc32)cc1	nt	nt	nt	5%	?	nt
CC(C)CCC(CCN1CCCC1)c1ccc2c(c1)OCO2 (stereo unspecified)	i	-16%	-11%	?	?	i
O=C1c2ccccc2C(=O)N1/N=C/c1ccc(O)c(O)c1O	i	-3%	-7%	4.1µM*	?	i
O=C1c2ccccc2-c2onc3ccc(NCc4ccco4)c1c23	i	?	-21%	?	23µM*	10µM*
COc1cc(C(=O)NC2CCCc3c2cnn3-c2ccccc2F)cc(OC)c1OC (stereo unspecified)	?	-25%	-21%	10µM*	2.9µM*	?
SMILES	KB-3-1 tox	HT1080 IDH1KD tx	HT1080-NT tox	TDP1 cell CPT	DT40 TDP1 no CPT	KB-V1 cytotox
O=C1C=CN(C2OC(CO)C(O)C2O)C(=O)C1 (stereo unspecified)	i	?	-2%	8.2µM*	3.7µM*	i
CCCS(=O)(=O)NC(=O)C1(C)CCN(C(=O)c2ccco2)C1 (stereo unspecified)	i	5%	?	-1%	0%	i
CCc1nc2nc(C)cc(Nc3cc(C)ccc3C)n2n1	i	nt	nt	?	18µM*	i
CCOc1ccc(NC(=O)c2ccccc2OCC(=O)c2ccccc2)cc1	i	-3%	-6%	23µM*	16µM*	?
O=C(CSc1ncc2c(n1)-c1ccccc1N(Cc1ccc(Cl)cc1)S2(=O)=O)c1ccc(Cl)cc1	i	nt	nt	?	?	i
CCN(Cc1cnn(C)c1)C(=O)c1cc(COc2ccc3c(c2)CCCC3)on1	i	0%	0%	16µM*	12µM*	i
COc1ccc(N2CCN(Cc3nc4c(c(=O)[nH]c(=O)n4C)n3Cc3ccccc3F)CC2)cc1	nt	nt	nt	-20%	-5%	nt
CCCCNC(=O)C[C@@H]1C[C@@]2(C(=O)OC)CC(C)(C)CC=C2N(Cc2cccc3ccccc23)C1=O	i	?	-27%	?	?	?
CC12CN3CC(c4ccccc4)(CN(C1)C3c1ccc(O)cc1)C2=O (stereo unspecified)	i	nt	nt	-6%	?	?
COc1ncc2nc(-c3ccc(F)cc3)c(=O)n(CCC#N)c2n1	nt	nt	nt	0%	-13%	nt
CN1CCN(c2nn3c(=O)c4ccccc4nc3s2)CC1	i	nt	nt	nt	nt	i
C(=Nc1ccc(Nc2ccccc2)cc1)c1ccc2ccccc2c1	i	-5%	0%	13µM*	12µM*	i
